Results on 62 molecules are retold here after PubChem BioAssay AID631 (The Scripps Research Institute Molecular Screening Center, 2007).

Screen size: about 200,000 compounds; about 810 (0.41%) were called active. This is one part of a sample in which actives are shown more often than they occur. Values without a mark were called inactive. Cut-off read from the data, not from the text of the source: active = activation above about 19%; inactive = the rest.

For this experiment, the target named is Peroxisome proliferator-activated receptor gamma (Homo sapiens) (UniProt P37231). The experiment is described as follows: enhancers of SRC-1 binding to PPARgamma – biochemical, primary screen (AID 631).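 Note: 0% = DMSO and 100% = reference agonist.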 The following applies: PPARgamma-SRC-1 coactivator recruitment biochemical assay; at 8 µM; active compounds read high.
Chain of Peroxisome proliferator-activated receptor gamma (Homo sapiens) (P37231 whole entry, looked up): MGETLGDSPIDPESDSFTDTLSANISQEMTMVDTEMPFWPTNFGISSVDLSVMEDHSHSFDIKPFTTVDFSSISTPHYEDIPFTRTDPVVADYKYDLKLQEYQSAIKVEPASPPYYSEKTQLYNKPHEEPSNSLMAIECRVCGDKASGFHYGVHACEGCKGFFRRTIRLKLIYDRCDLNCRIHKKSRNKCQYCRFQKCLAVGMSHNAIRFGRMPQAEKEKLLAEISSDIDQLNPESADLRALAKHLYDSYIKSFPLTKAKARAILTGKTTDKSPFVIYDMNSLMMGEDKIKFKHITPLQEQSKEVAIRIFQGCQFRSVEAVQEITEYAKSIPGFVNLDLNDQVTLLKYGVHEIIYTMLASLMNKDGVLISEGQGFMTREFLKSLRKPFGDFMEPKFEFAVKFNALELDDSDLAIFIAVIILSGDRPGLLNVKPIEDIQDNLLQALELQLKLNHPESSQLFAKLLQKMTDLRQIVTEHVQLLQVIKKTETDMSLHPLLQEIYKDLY
For `O=C(/C=C/Nc1ccccc1OC(F)(F)F)C(F)(F)F`, the activation was -4.7%. Turning to `CN(C)c1ccc(N/C=C/C(=O)C(F)(F)F)cc1`, the activation is 31.5% (active). On to `O=C(O)c1ccc(N/N=C/c2ccc3ncccc3c2)cc1`, for which the activation was 7.5%. For the molecule `O=C(Cc1ccccc1)NNS(=O)(=O)c1ccc([N+](=O)[O-])cc1`, the activation was 0.6%. On to `Clc1ccc(N/N=C/c2cccs2)nn1`, for which the activation was 4.4%.

`CCOC(=O)CNC(=O)N1c2ccccc2Sc2ccccc21`: the activation is 8.4%. Take `CCc1nc2ccccc2c(C(=O)OC2CCCCC2=O)c1C` (configuration not stated): the activation is 12.2%. In the case of `CCOC(=O)Cc1csc(SCC(=O)NC(C)C23CC4CC(CC(C4)C2)C3)n1` (configuration not stated), the activation was -9%. Consider `CS(=O)(=O)N(CC(=O)NC1CCCC1)Cc1ccc(F)cc1`, for which the activation is 6.9%. With `CCn1c(CNC(=O)c2ccco2)nnc1SCC(=O)Nc1cccc(F)c1`, the activation was 1.6%. Take `COc1ccc(Nc2nc(=O)[nH]nc2C)cc1`: the activation was 5.2%. For `COc1ccc(OC)c(C(=O)CSc2nnc(-c3cccs3)o2)c1`, the activation was 11.4%.

`CCS(=O)(=O)Nc1cc(C(=O)OC)ccc1C(=O)OC`: the activation was 7%. With `CC/C(=N\NC(=O)c1ccccc1Cl)c1ccc(Br)s1` the figure was 4.2%; with `COc1ccc(NC(=O)c2ccccc2CC[N+](=O)[O-])cc1`, 3.6%; with `Fc1ccc(COc2cccc(-c3n[nH]c(=S)o3)c2)cc1`, 61.7% (active). Regarding `Cn1c(=O)cc(SCC(=O)N2CCCC2)c2cc(Cl)ccc21`, the activation is 53.4% (active). Consider `COc1ccccc1C1/C(=C(/O)c2ccc(C)cc2)C(=O)C(=O)N1Cc1ccco1` (configuration not stated), for which the activation was 10.8%. For the molecule `Cc1ccc2nc(-c3cccc(Br)c3)cc(C(=O)Nn3cnnc3)c2c1`, the activation was -0.9%. For `Cc1cn(C)c(=O)n(C)c1=O`, the activation is 3.8%. Turning to `CCN1CC(CN(C)Cc2nc(-c3ccc(Cl)cc3)no2)CC1=O` (configuration not stated), the activation is -3.9%. Turning to `CCn1ccnc1CN(C)Cc1nc(-c2ccc3c(c2)OCO3)no1`, the activation was 3.8%.

Turning to `Cc1ccc(C(=O)CNc2ccc(F)cc2)cc1`, the activation is -3.3%. Take `Cc1ccccc1-c1n[nH]c(=S)n1C`: the activation is 3.3%. For the molecule `Cc1cc(C)cc(C(=O)N(CCc2ccccc2)C2=CC3CCC(C2)N3C)c1` (configuration not stated), the activation was -4.8%. Next, `COC(=O)c1[nH]c2ccc(Br)cc2c1NC(=O)Oc1ccccc1`: 20.2% (active); `CN(CCc1cnn(C)c1)Cc1cn(C)nc1-c1ccccc1F`: -5.8%. Take `CSc1nc2nc(-c3cccc(C(F)(F)F)c3)ccn2n1`: the activation was 3.3%.

Regarding `O=C(Cc1cc(=O)[nH][nH]1)N/N=C/c1ccccc1[N+](=O)[O-]`, the activation was 1.6%. Take `Cc1ccc2c(c1)C1CN(C)CCC1N2C(=O)c1ccccc1NS(=O)(=O)c1ccc(F)cc1C` (configuration not stated): the activation is 1.7%. Consider `Cc1cccc2cc(C#N)c(N3CCCC3)nc12`, for which the activation was 7.6%. Consider `Cc1cc2cc(CN(Cc3cccs3)Cc3nnnn3CC3CCCO3)c(=O)[nH]c2cc1C` (configuration not stated), for which the activation was -4.1%. Regarding `Cc1ccc(Nc2ccccc2N)cc1`, the activation was 7.5%. Turning to `Cc1cccc(NC(=S)N2CCC(O)CC2)c1C`, the activation is 1.3%.

Consider `CCCCn1c(=O)c(C(C)=O)c(O)c2ccccc21`, for which the activation is 0.5%. For the molecule `COc1cccc(NC(=S)NCc2ccco2)c1`, the activation is -2.7%. With `Cc1ccc(OCC(=O)Nc2ccc(-c3nc4ncccc4o3)cc2)cc1`, the activation was 19.5% (active). With `S=C(NN=C1CCN(Cc2ccccc2)CC1)NC1CCCCC1` the figure was -1.7%; with `COc1cccc(C2SCC(=O)N2c2cccc(C)c2)c1OC` (configuration not stated), 2.3%. As to `O=C(Nc1ccccc1Cl)c1ccccc1S(=O)(=O)c1ccccc1[N+](=O)[O-]`, the activation is 2.9%. For the molecule `CCOC(=O)CC(=O)CSc1nc(-c2ccccc2)cc(-c2ccc(Cl)cc2)c1C#N`, the activation was 22.2% (active).

As to `CCCOc1ccc(C2C(C(=O)c3ccc(C)o3)=C(O)C(=O)N2CCCn2ccnc2)cc1` (configuration not stated), the activation was 25.1% (active). In the case of `Cc1nc(SCc2ccc(F)cc2)c([N+](=O)[O-])[nH]1`, the activation is 5.8%. On to `COc1cc2c(cc1OC)C(=O)NCC(C)(C)O2`, for which the activation is 9.4%.

As to `CCOC(=O)C1CCN(C(=O)Cn2cc(C#N)c3ccccc32)CC1`, the activation was -2.2%. With `C=C(C)CNC(=S)N/N=C/c1ccccc1OCC(=O)O`, the activation is 4.6%. Next, `COc1ccc2c(Cl)c(C(=O)NCc3ccco3)sc2c1`: -0.6%; `Cc1cc(-c2ccc(/C=N/n3cnnc3)o2)c([N+](=O)[O-])cc1C`: -9.4%. As to `Cc1cc(C(F)(F)F)n2ncc(-c3ccccc3)c2n1`, the activation was -0.8%.

As to `Cc1ccc(C(=O)Cc2nnc(C)s2)cc1`, the activation was -2.5%.

Consider `O=C(NNc1cc(Cl)ccc1Cl)c1cccnc1Cl`, for which the activation was 5%. As to `CCn1c(SCC(=O)Nc2cccc(F)c2)nnc1-c1cc2cc(Br)ccc2o1`, the activation was 24.4% (active). As for `Cc1nnc(SCCCCSc2nnc(C)c(=O)[nH]2)[nH]c1=O`, the activation is 4.2%.

On to `CC(Sc1nncn1C)C(=O)Nc1cc(C(F)(F)F)ccc1N1CCOCC1` (configuration not stated), for which the activation was -2.1%. As to `OCC1(CCc2ccccc2)CCN(Cc2ccc3nsnc3c2)CC1`, the activation is 35.7% (active). Turning to `Cc1ccc(-c2nc(C)sc2CC(=O)O)cc1`, the activation was -2%.

As for `CC(C)CC(CC(C)C)=NNC(=O)c1ccc(CSc2nncn2C)cc1`, the activation was 9.8%. Take `Cc1cc(Nc2ccccc2)n(C(=O)c2ccc(N)cc2)n1`: the activation is 3.5%. With `CCOC(=O)C1CCN(C(=O)CSc2cc(=O)n(C)c3ccccc23)CC1`, the activation is 49.8% (active). Next, `Cc1cc(NC(=O)CSc2nnc(Nc3ccccc3F)s2)no1`: -0.2%; `CC(=O)Oc1ccc2c(C)c(CC(C)O)c(=O)oc2c1` (configuration not stated): -0.8%; `COc1ccccc1CC(NC(C)=O)C(=O)NC1CCN(C(=O)Nc2ccccc2Cl)CC1` (configuration not stated): 5.1%.
